Measured potencies and affinities stand elsewhere.
These molecules were tested against Protein translocase subunit SecA (Escherichia coli (strain K12)) (UniProt P10408) (assay: Assay to Identify E. coli SecA ATPase Inhibitors). Settings: 30 µM.
Type: functional
Set-up: scale not given: direction of the effect not stated beside the values

Sequence of Protein translocase subunit SecA (Escherichia coli (strain K12)) (P10408 whole entry): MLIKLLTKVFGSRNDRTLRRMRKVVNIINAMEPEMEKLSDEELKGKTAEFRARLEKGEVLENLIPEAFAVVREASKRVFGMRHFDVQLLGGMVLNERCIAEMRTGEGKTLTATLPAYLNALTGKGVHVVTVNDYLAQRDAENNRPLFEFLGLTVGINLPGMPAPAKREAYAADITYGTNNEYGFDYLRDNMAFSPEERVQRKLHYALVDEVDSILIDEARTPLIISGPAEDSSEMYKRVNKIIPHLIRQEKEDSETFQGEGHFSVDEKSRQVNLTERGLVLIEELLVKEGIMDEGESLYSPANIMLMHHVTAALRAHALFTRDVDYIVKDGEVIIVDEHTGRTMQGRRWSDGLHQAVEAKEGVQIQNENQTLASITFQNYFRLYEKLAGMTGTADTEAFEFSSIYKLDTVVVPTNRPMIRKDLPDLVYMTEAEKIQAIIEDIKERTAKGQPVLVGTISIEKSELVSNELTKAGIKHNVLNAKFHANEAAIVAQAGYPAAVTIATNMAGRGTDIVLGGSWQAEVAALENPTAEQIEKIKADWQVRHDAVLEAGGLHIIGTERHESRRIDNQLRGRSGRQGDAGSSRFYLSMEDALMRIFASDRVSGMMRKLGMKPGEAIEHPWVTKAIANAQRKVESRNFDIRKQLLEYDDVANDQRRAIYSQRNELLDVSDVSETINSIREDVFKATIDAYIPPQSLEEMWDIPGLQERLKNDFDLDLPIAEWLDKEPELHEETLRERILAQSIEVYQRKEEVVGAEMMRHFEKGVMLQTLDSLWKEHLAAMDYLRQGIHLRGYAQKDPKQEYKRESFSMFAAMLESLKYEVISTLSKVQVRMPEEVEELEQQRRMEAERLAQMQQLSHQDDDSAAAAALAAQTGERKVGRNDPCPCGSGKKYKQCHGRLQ

Row | Compound | Percent Effect
1 | CC(C)OCc1ncn2c1CN(Cc1ccc(F)cc1)CCC2 | -4.79%
2 | Fc1cnc(N2C[C@H]3CCC[C@@]3(COc3ccccn3)C2)nc1 | -1.64%
3 | CCS(=O)(=O)N1CCC2(CCCN(Cc3cc(OC)ccc3F)C2)C1 (stereo not given) | -4.17%
4 | COC(=O)c1ccc(C(=O)NS(=O)(=O)c2cncc(Br)c2)cc1 | -4.86%
5 | COc1c(CNC(c2nccn2C)C(C)C)c(C)nn1C (stereo not given) | 1.37%
6 | CC(C)c1nc(CN(C)CC2CCN(CCO)CC2)no1 | -2.78%
7 | c1ccc2c(N3CCCC3Cn3cccn3)ncnc2c1 (stereo not given) | -2.93%
8 | CCOc1ccc(N2CCCN=C2NC(=O)c2ccccc2C)cc1 | -3.08%
9 | Cc1csc(N2CCN(C(=O)CCc3ccccn3)CC2)n1 | -1.62%
10 | COc1ccc(Cc2nnc(SC)o2)cc1OC | -4.8%
11 | Cn1ncc2c(NCCOc3ccc(F)cc3)nc(C3CCCC3)nc21 | -2.15%
12 | COCC1c2c(cnn2C)CCN1Cc1ccoc1 (stereo not given) | -4.26%
13 | CC(=O)Nc1nc(CN2CCCCC2Cn2cccn2)cs1 (stereo not given) | -4.14%
14 | O=C(NCC1CC1)c1nc(COc2ccc3c(c2)OCO3)no1 | 0.685%
15 | Cc1nccc(-c2cccc(NCC(=O)N3CCNC3=O)c2)n1 | -3.58%
16 | Cc1ccc(CN2CC3(CCN(C(=O)c4cscn4)C3)C2)s1 | 1.32%
17 | CCCc1nc(CN2CCOC(Cn3cncn3)C2)no1 (stereo not given) | -1.95%
18 | Cc1nn(C)c(C)c1CNC1CCOc2ccccc21 (stereo not given) | -2.99%
19 | Cc1noc2nc(C3CCN(Cc4cccnc4)CC3)cc(C(F)F)c12 | -3.07%
20 | COc1cc(OC)c(C2Nc3cc(Cl)ccc3C3=NCCN32)cc1OC (stereo not given) | -5.59%

These molecules were tested against T1, Ubiquitin-activating enzyme e1, putative (Leishmania donovani (strain BPK282A1)) (UniProt E9BSI1) (assay: Leishmania donovani Ubiquitin Activating Enzyme (LdE1)). Settings: 30 µM.
T1 sequence (whole entry): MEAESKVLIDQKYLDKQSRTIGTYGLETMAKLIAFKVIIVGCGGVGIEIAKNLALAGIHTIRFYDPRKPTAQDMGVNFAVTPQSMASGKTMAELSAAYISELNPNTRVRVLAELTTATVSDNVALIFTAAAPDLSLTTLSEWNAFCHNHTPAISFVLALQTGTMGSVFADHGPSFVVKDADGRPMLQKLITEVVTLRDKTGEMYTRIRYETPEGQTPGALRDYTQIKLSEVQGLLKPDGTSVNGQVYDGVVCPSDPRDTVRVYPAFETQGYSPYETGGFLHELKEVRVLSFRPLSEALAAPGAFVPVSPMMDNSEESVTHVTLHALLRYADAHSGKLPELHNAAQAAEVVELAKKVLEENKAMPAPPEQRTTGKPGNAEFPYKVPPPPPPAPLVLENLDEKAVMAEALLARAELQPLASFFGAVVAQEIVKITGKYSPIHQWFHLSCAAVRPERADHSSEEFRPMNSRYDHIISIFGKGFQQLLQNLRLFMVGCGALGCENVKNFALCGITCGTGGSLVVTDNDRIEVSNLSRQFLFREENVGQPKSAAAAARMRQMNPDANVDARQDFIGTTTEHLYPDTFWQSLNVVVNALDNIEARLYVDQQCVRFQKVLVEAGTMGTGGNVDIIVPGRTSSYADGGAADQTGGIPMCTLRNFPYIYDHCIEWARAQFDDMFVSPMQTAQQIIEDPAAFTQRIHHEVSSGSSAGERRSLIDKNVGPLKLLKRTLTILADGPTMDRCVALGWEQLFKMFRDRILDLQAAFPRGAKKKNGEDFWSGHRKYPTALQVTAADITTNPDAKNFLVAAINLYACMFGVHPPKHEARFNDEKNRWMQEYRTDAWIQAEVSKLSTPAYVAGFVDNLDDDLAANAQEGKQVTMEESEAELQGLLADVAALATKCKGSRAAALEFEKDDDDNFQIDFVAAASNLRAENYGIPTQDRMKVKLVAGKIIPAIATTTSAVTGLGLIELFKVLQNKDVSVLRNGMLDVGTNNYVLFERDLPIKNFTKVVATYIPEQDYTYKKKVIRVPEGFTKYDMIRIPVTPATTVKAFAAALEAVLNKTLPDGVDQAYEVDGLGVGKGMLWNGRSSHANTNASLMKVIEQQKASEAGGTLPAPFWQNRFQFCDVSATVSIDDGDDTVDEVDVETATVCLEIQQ
Type: functional
Set-up: scale not given: direction of the effect not stated beside the values

Row | Compound | Percent Effect
21 | N#CC1(C(=O)N2CCN(Cc3ccon3)CC2)CCC1 | 5.06%
22 | Cc1ccc2c(c1)c(CNC(=O)C1CC(=O)N(C3CCCC3)C1)nn2C (stereo not given) | 0%
23 | CCOc1cc(C)nc(N2CCN(Cc3nccn3C)CC2)n1 | 4.17%
24 | CCN(CC)C(=O)CCNC(=O)N1CCC(c2ccccc2)C1 (stereo not given) | 0%
25 | CCN1CCOC(CNCc2ccccc2OCC(=O)N(C)C)C1 (stereo not given) | 0%
26 | CC(NCc1ccc(Cl)o1)c1nnc2n1CCCC2 (stereo not given) | 13.5%
27 | Cc1ccc(NC(=O)Cn2cc(I)cn2)cc1 | -4.17%
28 | CC(C)c1nnc2n1CCN(C(=O)CN1Cc3ccccc3C1=O)C2 | 2.63%
29 | O=C(c1ccc(Cl)c(Cl)c1)N1CCCC(n2cncn2)C1 (stereo not given) | 2.7%
30 | O=C1COc2cc(C(=O)NS(=O)(=O)c3ccccc3F)ccc2N1 | 2.63%
31 | CN(C)[C@@H]1CCN(c2ncccn2)[C@H]1Cc1ccncc1 | 2.6%
32 | O=C([C@H]1CCCO1)N1CCc2ncnc(NC3CC3)c2CC1 | 0%
33 | c1ccc(-c2nnc(CNCCn3cccn3)o2)cc1 | -10.1%
34 | CC(C)c1nc2c(n1C)CCN(Cc1nc(-c3cccs3)no1)C2 | -5.41%
35 | COCCN1CC[C@@H]2OC[C@H](C(=O)NCc3cccs3)C[C@@H]2C1 | 13.5%
36 | O=C(NCc1ccc(F)cc1)N1CCC(C2OCCO2)CC1 | 7.89%
37 | CN(Cc1nnc(C2CC2)n1C)C1CCN(Cc2ccc(F)cc2)C1 (stereo not given) | 18.9%
38 | CN(C(=O)c1cccc2[nH]ncc12)C1CCN(c2ccccn2)CC1 | 7.79%
39 | Cc1nnc(N2CCC(CN(C)C(C)C)CC2)c(C#N)c1C | 2.6%
40 | Cc1cc(-c2nnc(SCC(=O)O)n2C(C)c2ccccc2)nn1C (stereo not given) | 12.5%
41 | CC(C)OCc1ncn2c1CN(Cc1ccc(F)cc1)CCC2 | 8.11%
42 | Fc1cnc(N2C[C@H]3CCC[C@@]3(COc3ccccn3)C2)nc1 | 1.33%
43 | CCS(=O)(=O)N1CCC2(CCCN(Cc3cc(OC)ccc3F)C2)C1 (stereo not given) | 6.94%
44 | COC(=O)c1ccc(C(=O)NS(=O)(=O)c2cncc(Br)c2)cc1 | 0%
45 | COc1c(CNC(c2nccn2C)C(C)C)c(C)nn1C (stereo not given) | -5.26%
46 | CC(C)c1nc(CN(C)CC2CCN(CCO)CC2)no1 | 0%
47 | c1ccc2c(N3CCCC3Cn3cccn3)ncnc2c1 (stereo not given) | 21.6%
48 | CCOc1ccc(N2CCCN=C2NC(=O)c2ccccc2C)cc1 | 7.79%
49 | Cc1csc(N2CCN(C(=O)CCc3ccccn3)CC2)n1 | 13.5%
50 | COc1ccc(Cc2nnc(SC)o2)cc1OC | 0%
